Test results from PubChem BioAssay (EPA / NIEHS).
Inconclusive results are not listed. Calls of active or inactive are those of the source. The calls were made as follows: active = hit-call score of the fitted dose curve at least 0.9, where 1 is the maximum; inconclusive = response in the unintended direction; inactive = score below 0.9.

Test: ACEA_ER_AUC_viability: ACEA Biosciences xCELLigence Real-Time Cell Analysis on Estrogen Receptor Agonism for Viability (AID 2283782);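 also: continuous compound exposure with impedance area under curve over 80 h; hit means loss of impedance signal meaning reduced cell growth or viability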
In short: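 T-47D human breast cells in phenol red-free RPMI1640 with 10% charcoal-stripped FBS were dosed with an 8-point 1:4 dilution series from 100 uM top final concentration, in duplicate. Impedance-based growth was followed for 80 h; AUC analysed versus DMSO.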

Compound | AC50 | outcome
CCCCCCCC/C=C\CCCCCCCC(=O)N(C)CC(=O)O | 83.4 µM (active) | –
Oc1ccc(C2(c3ccc(O)c(C4CCCCC4)c3)CCCCC2)cc1C1CCCCC1 | 38.9 µM (active) | –
CCOC(=O)CCC(C)=O | – | inactive
CCCCCCCCCCCC(=O)Cl | 79.8 µM (active) | –
CCN(CC)c1ccc2c(c1)Oc1cc(N(CC)CC)ccc1C21OC(=O)c2ccccc21 | 8.06 µM (active) | –
Brc1nc2ccccc2s1 | – | inactive
Nc1cccnc1N | 83.2 µM (active) | –
CC(C)CCCC(C)CCO (stereo unspecified) | – | inactive
OCC(O)CC(F)(F)C(F)(F)C(F)(F)C(F)(F)C(F)(F)C(F)(F)C(F)(F)C(F)(F)F (stereo unspecified) | – | inactive
NC(O)(C(F)(F)F)C(F)(F)F | – | inactive
CCCCCC/C=C/CCCCCCCC(=O)O | 50 µM (active) | –
